Shown are actives, neighbours in structure and some others; about 18% of the full set was active somewhere.
Six1-Eya2 blk = Six1/Eya2 interaction inhibition | Q15475+O00167 | 0.56% of 360,000 active | AlphaScreen GST-Six1/His-Eya2 binding, biochemical; stronger effect = lower value | AID 651725 | activity change, % (no concentration beside the values); in the data active = activity change below about -65%; inconclusive = mostly about -30% to -63%
Target sequence (O00167 whole entry, looked up): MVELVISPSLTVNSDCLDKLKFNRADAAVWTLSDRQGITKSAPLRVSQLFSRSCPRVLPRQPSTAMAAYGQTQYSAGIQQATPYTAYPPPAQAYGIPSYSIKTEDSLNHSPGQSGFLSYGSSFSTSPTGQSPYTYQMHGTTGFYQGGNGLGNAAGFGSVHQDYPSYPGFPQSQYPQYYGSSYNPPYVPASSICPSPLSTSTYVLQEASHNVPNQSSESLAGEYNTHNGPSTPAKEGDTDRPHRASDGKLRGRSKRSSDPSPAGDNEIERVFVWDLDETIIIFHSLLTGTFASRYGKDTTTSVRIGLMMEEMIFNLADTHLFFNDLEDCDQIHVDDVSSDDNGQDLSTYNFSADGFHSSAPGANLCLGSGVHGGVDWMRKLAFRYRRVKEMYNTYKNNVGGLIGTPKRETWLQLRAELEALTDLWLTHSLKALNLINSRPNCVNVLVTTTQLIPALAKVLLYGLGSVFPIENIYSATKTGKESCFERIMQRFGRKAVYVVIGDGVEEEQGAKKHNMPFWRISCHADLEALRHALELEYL
Target sequence (Q15475 whole entry, looked up): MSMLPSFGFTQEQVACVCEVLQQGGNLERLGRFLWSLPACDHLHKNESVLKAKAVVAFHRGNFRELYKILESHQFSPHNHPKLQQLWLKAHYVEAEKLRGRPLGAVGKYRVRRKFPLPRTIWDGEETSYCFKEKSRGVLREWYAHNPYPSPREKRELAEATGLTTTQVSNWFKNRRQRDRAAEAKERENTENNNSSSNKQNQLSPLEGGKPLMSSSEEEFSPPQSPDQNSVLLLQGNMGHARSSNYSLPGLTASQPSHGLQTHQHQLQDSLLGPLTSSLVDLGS
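AlphaScreen luminescence read after one hour at 37 °C in darkness. Pin-transferred compounds met GST-Six1 and His-Eya2 protein (5X stock 250 nM/500 nM) plus glutathione donor and Ni-chelate acceptor beads (5X, 50 ug/mL).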
TDP1 cell CPT = DT40-hTDP1 cell growth loss with CPT | chicken DT40 Tdp1-/-;hTDP1 cells + 20 nM CPT, ATP luminescence, 48 h | Potency, µM (series often up to 46.2 µM), for the others: at the top dose activity change, negative = growth inhibition, hits mostly inhibitors | 12% of 420,000 active | AID 686979; note: potency is the fitted concentration of half-maximal effect; nearly all actives have a fitted effect of over 55% in size
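Chicken DT40 Tdp1-/- cells stably complemented with human TDP1 were seeded at 400 cells/well in medium containing 20 nM camptothecin, exposed to pin-transferred compounds, and grown at 37 °C for at least 48 hr. Viability was read as ATP luminescence.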
IL1B secr inh = inhibitors of inflammasome signaling (IL-1 beta secretion); THP-1 LPS/ATP IL-1B secretion, AlphaLISA, 16 h; stronger effect = lower value; activity change, % at 57.5 µM; 4.7% of 360,000 active; AID 743279; in the data active = activity change below about -50%; inconclusive = mostly about -30% to -49%
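THP-1 cells pretreated 1 hr with compounds (up to 57.5 uM final), then stimulated with LPS (250 ng/mL final) plus ATP (1.25 mM final); secreted IL-1B measured by AlphaLISA after 16 hr, decreased signal indicating inhibition.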
CtBP-E1A blk = blocks the CtBP interaction with E1A; AlphaScreen GST-E1A/His-CtBP binding, 1536-well; stronger effect = lower value; activity change, % (test concentration not listed); 0.49% of 340,000 active; AID 651724; in the data active = activity change below about -65%; inconclusive = mostly about -30% to -63%
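Steps: dispense buffer (Tris pH 8.0, NaCl 300 mM, TCEP 1 mM, BSA, Tween 20); add 5X protein mix (GST-E1A, His-CtBP, 125 nM each); pin 23 nL compound; 2 h at 37 °C, dark; add 5X beads (50 ug/mL); 1 h; read.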
TDP1 cell noCPT = qHTS for Inhibitors of human tyrosyl-DNA phosphodiesterase 1 (TDP1): qHTS in cells in absence of CPT. DT40 Tdp1-/- hTDP1 cells, no CPT, ATP luminescence, 48 h. Potency, µM (series often up to 46.2 µM), without a hit: top-dose activity change, negative = growth inhibition, actives largely listed as inhibitors. 15% of 420,000 active. AID 686978, 2013; note: potency is the fitted concentration of half-maximal effect; nearly all actives have a fitted effect of over 55% in size
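Compound effects on proliferation are scored in DT40 Tdp1-/-;hTDP1 cells in the absence of CPT. ATP levels (CellTiter-Glo luminescence) are recorded after a ≥48 hr, 37 °C incubation.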
TDP1 inh = TDP1 (human) enzyme inhibition; Potency, µM (doses to about 130 µM), for the others: at the highest dose activity change, negative = inhibition, most hits filed as inhibitors; 0.28% of 350,000 active; AID 485290; recombinant TDP1, AlphaScreen DNA substrate cleavage; note: potency is the fitted concentration of half-maximal effect; nearly all actives have a fitted effect of over 40% in size
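Signal: AlphaScreen proximity between streptavidin donor and anti-FITC acceptor beads on intact substrate. Reaction: Tdp1 1 nM, substrate 15 nM final, 5 min RT after 15 min compound preincubation.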
* = called active by the depositor; [ ] = another dose, or the depositor's remark. Unless noted, calls come from the whole dose curve; as a rule, active = well fitted curve in the direction sought with a large enough effect; inconclusive = small, poorly fitted or top-dose-only effect, or another doubt; inactive = no such curve, though single readings can be large; an effect the other way counts as inactive or inconclusive. % is set by controls: 0 for no effect and ±100 for the full control effect.

For COc1cc(/C=C2\SC(=O)N(Cc3ccc(Cl)cc3)C2=O)cc([N+](=O)[O-])c1O the results were Six1-Eya2 blk -4.7, TDP1 cell CPT inconclusive, IL1B secr inh 22.1, CtBP-E1A blk -3.3, TDP1 cell noCPT 23.1µM* and TDP1 inh 2.7%.
Cc1cc(Cl)ccc1OCC(=O)Nc1cccnc1 was read as Six1-Eya2 blk 4.0, TDP1 cell CPT -19.9%, IL1B secr inh inconclusive, CtBP-E1A blk -13.0 and TDP1 cell noCPT inconclusive.
`O=C1NCCCC1C(=O)N/N=C/c1ccc([N+](=O)[O-])cc1` (stereo not given) gave Six1-Eya2 blk 3.3, TDP1 cell CPT 5.0%, IL1B secr inh 15.1 and TDP1 cell noCPT 1.5%.
Screening Cc1ccc(C(=O)N2CCN(c3ccc(C(F)(F)F)cn3)CC2)o1 returned Six1-Eya2 blk -8.2, TDP1 cell CPT inconclusive, IL1B secr inh -2.1, CtBP-E1A blk 13.5, TDP1 cell noCPT inconclusive and TDP1 inh 4.7%.
For CCOc1ccc(NC(=O)CSc2n[nH]c(=O)n2-c2ccccc2)cc1 the results were Six1-Eya2 blk 3.2, TDP1 cell CPT -3.2%, IL1B secr inh 13.2, CtBP-E1A blk 5.2, TDP1 cell noCPT -19.1% and TDP1 inh 0.0%.
`COCc1[nH]nc2c1C(c1sccc1C)C(C#N)=C(N)O2` (stereo not given) gave Six1-Eya2 blk 7.6, TDP1 cell CPT -15.2%, IL1B secr inh -81.3*, CtBP-E1A blk 5.8, TDP1 cell noCPT inconclusive and TDP1 inh -1.0%.
Screening COC(=O)C1=C(C(=O)c2ccc(C)cc2)C(c2ccc(O)c(OC)c2)n2nnnc2N1 (stereo not given) returned Six1-Eya2 blk -0.1, TDP1 cell CPT 19.6%, IL1B secr inh 8.0, CtBP-E1A blk 4.5, TDP1 cell noCPT -2.5% and TDP1 inh 0.5%.
O=C(Nc1ccc(F)cc1)c1cc(S(=O)(=O)N2CCCCC2)ccc1F was read as Six1-Eya2 blk -3.4, TDP1 cell CPT -18.2%, IL1B secr inh -9.7, TDP1 cell noCPT -23.6% and TDP1 inh 0.9%.
`CCCCC1CC(=O)NC1(C(=O)OCC)C(=O)OCC` (stereo not given) gave Six1-Eya2 blk -6.5, TDP1 cell CPT 14.9%, IL1B secr inh inconclusive, CtBP-E1A blk 2.2 and TDP1 cell noCPT -6.4%.
`CN(CC(=O)Nc1ccccc1Br)C(=O)c1ccccc1OCc1ccc(F)cc1` gave Six1-Eya2 blk 1.4, TDP1 cell CPT inconclusive, IL1B secr inh -29.7, CtBP-E1A blk -8.5, TDP1 cell noCPT inconclusive and TDP1 inh -1.0%.
For O=C(NCC(c1cccnc1)N1CCN(c2ccc(F)cc2)CC1)c1cccc(Cl)c1 (stereo not given) the results were Six1-Eya2 blk -5.4, TDP1 cell CPT 16.4µM*, IL1B secr inh -22.2, CtBP-E1A blk -4.1, TDP1 cell noCPT 10.3µM* and TDP1 inh 2.1%.
Cn1c(CC(=O)Nc2ccc(Cl)c(Cl)c2)nnc1SCC(=O)NCc1ccccc1 was read as Six1-Eya2 blk -17.4, TDP1 cell CPT -7.3%, IL1B secr inh -3.1, CtBP-E1A blk 0.0, TDP1 cell noCPT -4.2% and TDP1 inh 5.0%.
`COc1cccc(Nc2ncc3nc(-c4cc(F)cc(F)c4)c(=O)n(C[C@H]4CCCO4)c3n2)c1` gave TDP1 cell CPT 1.9% and TDP1 cell noCPT 2.6%.
`COCCNC(=O)/C(C#N)=C/c1ccccc1Br` gave Six1-Eya2 blk 10.0, TDP1 cell CPT 14.6µM*, IL1B secr inh inconclusive, CtBP-E1A blk -6.6, TDP1 cell noCPT 16.4µM* and TDP1 inh -5.1%.
CCN(CC(=O)Nc1ccc(NC(C)=O)cc1)CC(=O)Nc1ccccc1C(=O)c1ccccc1 was read as Six1-Eya2 blk -4.3, TDP1 cell CPT -27.0%, IL1B secr inh -12.9, CtBP-E1A blk -9.7, TDP1 cell noCPT inconclusive and TDP1 inh 5.9%.
Screening Cc1cc(Cl)ccc1OCCCC(=O)NNC(=O)c1ccccc1O returned Six1-Eya2 blk -3.1, TDP1 cell CPT inconclusive, IL1B secr inh 63.2, CtBP-E1A blk -8.2, TDP1 cell noCPT 23.1µM* and TDP1 inh -2.2%.
For NC(=S)NN=C1CCCCCCCCC1 the results were Six1-Eya2 blk -10.4, TDP1 cell CPT inconclusive, IL1B secr inh -8.3, CtBP-E1A blk 22.5 and TDP1 cell noCPT inconclusive.
`NC(Cc1ccccc1)c1csc(Nc2nncc3ccccc23)n1` (stereo not given) gave Six1-Eya2 blk 9.8, TDP1 cell CPT 20.6µM*, IL1B secr inh -26.0, CtBP-E1A blk inconclusive and TDP1 cell noCPT 23.1µM*.
Screening CCOC(=O)c1cnc2ccc(OCC)cc2c1N1CCN(c2ccccc2)CC1 returned Six1-Eya2 blk -19.2, TDP1 cell CPT 20.6µM*, IL1B secr inh -16.8, CtBP-E1A blk -23.3, TDP1 cell noCPT 25.9µM* and TDP1 inh 4.7%.
`CCOC(=O)c1cc(-c2ccccc2C)nn1Cc1cc(CC)no1` gave Six1-Eya2 blk 27.4, TDP1 cell CPT -27.1%, IL1B secr inh -10.0, CtBP-E1A blk 31.5, TDP1 cell noCPT inconclusive and TDP1 inh 56.2µM*.
For COc1cc([N+](=O)[O-])cc(/C=C2/SC(=S)N(Cc3ccccc3)C2=O)c1O the results were Six1-Eya2 blk -5.9, TDP1 cell CPT 16.4µM*, IL1B secr inh 3.3 and TDP1 cell noCPT 7.31µM*.
Screening COc1ccc(/C=N/NC(=O)c2nn(-c3ccccc3)c(=O)c3c(N)scc23)cc1 returned Six1-Eya2 blk inconclusive, TDP1 cell CPT 10.3µM*, IL1B secr inh -20.1, CtBP-E1A blk -29.8 and TDP1 cell noCPT 8.2µM*.
For COc1ccc(-c2nc(CNS(=O)(=O)c3ccc(Br)cc3)cs2)cc1 the results were TDP1 cell CPT inconclusive, TDP1 cell noCPT inconclusive and TDP1 inh 7.6%.
Screening CC(C)C[C@@H](CN1CCCC1CN1C(=S)NC[C@@H]1Cc1ccc(O)cc1)N1C[C@H](Cc2ccccc2)N(CC2CCCCCC2)C1=S (stereo not given in full) returned Six1-Eya2 blk -1.8, TDP1 cell CPT inconclusive, IL1B secr inh 0.5, CtBP-E1A blk -4.0 and TDP1 cell noCPT 23.1µM*.
`COc1ccc(NS(=O)(=O)c2cccc(C(=O)N3CCN(S(=O)(=O)c4ccccc4)CC3)c2)cc1` gave Six1-Eya2 blk 4.6, TDP1 cell CPT inconclusive, IL1B secr inh 0.0, CtBP-E1A blk 1.5 and TDP1 cell noCPT inconclusive.

Compound activity from PubChem BioAssay.
